From PubChem BioAssay
D1 antagonist = antagonists of human D1 dopamine receptor. activity change, negative = inhibition, % at 10 µM. P21728. 360,000 compounds, 3.2% hits. HEK293 TREx D1 cells, calcium flux, dopamine EC80; stronger effect = lower value; in the data active = activity change below about -30%
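Calcium flux readout: force-coupled, inducible Hek293 Trex D1 line, cells induced overnight at 30 C with tetracycline, dye-loaded 30–90 min at RT. Antagonism scored against EC80 dopamine challenge given 180 s after compound.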
TRHR PAM = allosteric enhancers of human TRH receptor. enhancement, % at 2 µM. 360,000 compounds, 0.66% hits. TRHR cells, fluo-8 calcium fluorescence, EC20 TRH enhancement; in the data active = enhancement above about 30%
Target sequence (P34981 whole entry, looked up): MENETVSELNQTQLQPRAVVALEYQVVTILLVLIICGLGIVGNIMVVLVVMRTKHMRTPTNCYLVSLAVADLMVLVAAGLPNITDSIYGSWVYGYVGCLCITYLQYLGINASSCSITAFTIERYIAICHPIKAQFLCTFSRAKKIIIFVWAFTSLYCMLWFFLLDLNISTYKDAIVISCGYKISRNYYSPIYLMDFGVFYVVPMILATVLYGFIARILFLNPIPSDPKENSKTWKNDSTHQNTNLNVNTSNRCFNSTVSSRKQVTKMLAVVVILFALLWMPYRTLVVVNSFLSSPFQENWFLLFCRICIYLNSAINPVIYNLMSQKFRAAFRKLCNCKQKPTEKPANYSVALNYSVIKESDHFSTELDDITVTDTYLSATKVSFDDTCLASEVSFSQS
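TRHR-expressing cells loaded with fluo-8 calcium dye were read kinetically (ex 480/em 530) during compound addition, then stimulated with an EC20 of TRH (10 nM final). Enhancement of the Gq-mediated intracellular calcium response was scored.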
D1 PAM = enhances dopamine response at the human D1 receptor; HEK293 TREx D1 cells, calcium flux, dopamine EC20 potentiation; 360,000 compounds, 0.036% hits; AID 504651; potentiation, % at 10 µM; in the data active = potentiation above about 30%
D1 ag = agonists of human D1 dopamine receptor | activation, % at 2 µM | P21728 | 360,000 compounds, 1% hits | HEK293 T-REx D1 cells, calcium flux, agonist mode
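Agonism was scored from calcium flux recorded over 180 s (1 read/s) after pintool compound addition, following a 10-cycle baseline. Cells were inducible force-coupled HEK293 TREx D1, plated overnight at 30 C and loaded with no-wash calcium dye.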
TRHR agonist = agonists of human TRH receptor. 360,000 compounds, 0.18% hits. activation, % at 2 µM. TRHR cells, calcium flux fluo-8, FDSS agonist mode. AID 493084
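TRHR-expressing cells, plated overnight in medium with 10% serum, were loaded with fluo-8 calcium dye at room temperature. After a 10 s baseline, library compound was pin-added and calcium release was recorded kinetically (ex 480/em 530) as agonist response.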
Each line names hits and unclear results; the compound was inactive in the other large screens; ! = a repeat was not active. Rows were chosen to be rich in hits. Some 4.6% of all compounds tested hit in one or more screens of this group. Rule as the data show it, unless noted: active = activation above about 30%; inactive = the rest.

CCN(CC)c1cc(C)c2cc(NC(=O)/C=C/c3cc(OC)c(OC)c(OC)c3)ccc2n1	none
COc1ccc(CNc2nc(-c3ccccc3)nn2C(=O)c2cccs2)cc1	D1 ag 37
COC(=O)c1c(/N=C/N(C)C)sc2c1CCN(c1ncc(C(F)(F)F)cc1Cl)C2	D1 antagonist -31
COc1cccc(CNC(=O)CCCn2nc(C)c3c(C)n(-c4ccc(C)cc4)nc3c2=O)c1OC	D1 antagonist -53.5!
CC(C)COC(=O)C(N)C(C(=O)OCC(C)C)c1ccccc1 (stereo unspecified)	D1 antagonist -35
O=S(=O)(Nc1ccc(OC(F)(F)F)cc1)c1ccc(N2CCCCS2(=O)=O)cc1	none
COc1ccc(Nc2ncc(C(=O)Nc3cccc(Cl)c3)c3ccccc23)cc1	none
Cc1cccc(Cn2cc3c(=O)n(CC(=O)Nc4c(C)cccc4C)nc-3c3cc(F)ccc32)c1	none
CCC(=O)N1CCc2cc(S(=O)(=O)NCCC(=O)Nc3ccc(OC)cc3)ccc21	none
O=C(COc1ccc(F)cc1)Nc1c(C(=O)N2CCC(N3CCCCC3)CC2)oc2ccccc12	D1 antagonist -35
O=C(C1CCC(Cn2c(=O)c3sccc3n(Cc3ccccc3)c2=O)CC1)N1CCCCC1 (stereo unspecified)	none
COc1ccccc1NC(=O)C(C)OC(=O)C1CCC(C(C)(C)C)CC1 (stereo unspecified)	none
COc1ccc(C2CC(=O)c3cc(-c4nc(-c5cccc([N+](=O)[O-])c5)cs4)c(=O)n(-c4cccc(C)c4)c3C2)cc1 (stereo unspecified)	none
COc1ccc(-c2nc3ccccc3s2)cc1NC(=O)c1cc2ccccc2o1	none
COc1ccc(/C(N)=N/OC(=O)CCc2ccccc2)cc1OC	D1 antagonist -31
N=C(N=C(N)N)N1CCc2ccccc21	D1 antagonist -37.4
COc1ccc(CCN(C)C(=O)Cc2ccc(-c3ccccc3)cc2)cc1OC	D1 antagonist -31
CCn1c(/C=C/c2ccc(O)cc2)nc2ccccc2c1=O	none
COc1ccc2c(c1)CC(C(=O)NCCN1CCN(c3cccc(Cl)c3)CC1)CO2 (stereo unspecified)	D1 antagonist -47
COc1ccc(C(=O)N(Cc2sccc2C)C2CCS(=O)(=O)C2)cc1Cl (stereo unspecified)	none
CCOc1ccc(N2CC(C(=O)N3CCCCCC3)CC2=O)cc1 (stereo unspecified)	none
COc1ccc(CCNC(=O)c2cc(-c3ccc(C)cc3O)n[nH]2)cc1OC	none
COc1ccc(CN2C(=NC(=O)C3CC3)SC3CS(=O)(=O)CC32)cc1OC (stereo unspecified)	D1 antagonist -30.7
CCc1ccc(CN2C(=O)c3ccccc3C2C(=O)NCCc2ccc(OC)c(OC)c2)cc1 (stereo unspecified)	none
Cc1ccc(COCCN2CCN(S(=O)(=O)c3ccccc3)CCC2=O)cc1	D1 antagonist -41
CC(=O)Nc1cccc(NC(=O)Nc2cccc(F)c2)c1	none
COc1ccc(/C=C/CN2CCN(CCc3ccccc3)C(CCO)C2)cc1 (stereo unspecified)	TRHR PAM 39
Cc1ccc(NC(=O)C2CCCN(c3nnc(-n4c(C)ccc4C)s3)C2)c(C)c1 (stereo unspecified)	none
Cc1ccc(CNC(=O)c2ccc(Cn3c(SCc4ccc(F)cc4)nc4cccnc43)cc2)o1	none
CN(C)c1ccc(/C=C(\C#N)C(=O)Nc2nc3c(s2)CCN(Cc2ccccc2)C3)cc1	D1 ag 68.2
CC(=O)c1c(Cl)nc2ccc(Br)cc2c1-c1ccccc1	TRHR PAM 35.0
O=C(CCn1c(=O)[nH]c2ccsc2c1=O)N1CCN(c2cccc(Cl)c2)CC1	D1 antagonist -50
Cc1[nH]c2ccc(F)cc2c1CCN(Cc1ccco1)C(=S)NC(C)(C)C	D1 antagonist -43
Cc1ccc(CCNC(=O)c2cc(-c3ccccc3)n[nH]2)cc1	none
COc1ccc(C(=S)NCS(=O)(=O)c2ccc(C)cc2)cc1	D1 antagonist -35.3
CCOc1ccc(C(=O)Nc2nnc(SCc3cc(=O)n4ccccc4n3)s2)cc1	none
CCOC(=O)c1sc2ccccc2c1S(=O)(=O)Nc1ccc(CC)cc1	none
COc1cc(/C=C2/C(=O)NN(c3cccc(C)c3)C2=O)cc([N+](=O)[O-])c1O	none
